Data taken from article PMC5540273 (PLoS ONE, 2017).

What was measured:
Conditions in all cases: concentration: 1 μM, replicates: in singlicate; n = 1
[1] = system: MAP4K3
[2] = system: MAP4K4
[3] = system: MAP4K5
[4] = system: MAPKAPK2
[5] = system: MAPKAPK5
[6] = system: MARK1
[7] = system: MARK2
[8] = system: MARK3
[9] = system: MARK4
[10] = system: MAST1
[11] = system: T1, MEK1
T1 construct: gene MAP2K1

[12] = system: T2, MEK2
T2 construct: gene MAP2K2

[13] = system: T3, MEK3
T3 construct: gene MAP2K3

[14] = system: T4, MEK4
T4 construct: gene MAP2K4

[15] = system: T5, MEK5
T5 construct: gene MAP2K5

[16] = system: T6, MEK6
T6 construct: gene MAP2K6

[17] = system: MELK
[18] = system: MERTK
[19] = system: MET
[20] = system: T7, MINK
T7 construct: gene MINK1
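Note: KINOMEscan kinase panel screen.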

SMILES | %Inh [1] | %Inh [2] | %Inh [3] | %Inh [4] | %Inh [5] | %Inh [6] | %Inh [7] | %Inh [8] | %Inh [9] | %Inh [10] | %Inh [11] | %Inh [12] | %Inh [13] | %Inh [14] | %Inh [15] | %Inh [16] | %Inh [17] | %Inh [18] | %Inh [19] | %Inh [20]
N#Cc1ccc(-c2cc(-c3c[nH]nc3-c3ccccn3)ccn2)cc1 [GW693028] | 0% | 46% | 0% | 4% | 0% | 0% | 0% | 0% | 0% | 26% | 0% | 0% | 0% | 1% | 13% | 0% | 0% | 15% | 0% | 76%
O=C(NCCNc1ccnc(Nc2ccc(F)cc2)n1)c1cc2ccccc2s1 [GSK1379874] | 0% | 0% | 3% | 0% | 0% | 0% | 0% | 0% | 0% | 0% | 0% | 0% | 41% | 29% | 22% | 0% | 0% | 0% | 0% | 7%
Cc1nnc(-c2ccc3ncc(-c4ccc(S(C)=O)cc4)n3c2)o1 (centres unmarked) | 0% | 0% | 0% | 22% | 5% | 0% | 20% | 0% | 0% | 34% | 9% | 9% | 6% | 24% | 42% | 0% | 4% | 0% | 15% | 0%
O=C(NCCCN1CCOCC1)c1cccc(Nc2nccc(Nc3ccc(Oc4ccccc4)cc3)n2)c1 [GW663929] | 0% | 6% | 0% | 0% | 0% | 0% | 19% | 8% | 0% | 0% | 71% | 77% | 7% | 21% | 100% | 11% | 10% | 0% | 0% | 18%
Cc1ccc(NC(=O)c2ccnc(N3CCN(C)CC3)c2)cc1-c1ccc(C(=O)NCC2CC2)cc1 [GW775604] | 9% | 0% | 0% | 0% | 0% | 12% | 0% | 10% | 41% | 0% | 3% | 25% | 1% | 0% | 2% | 11% | 0% | 0% | 0% | 0%
O=c1cc(N2CCOCC2)nc2n(Cc3cccc(Cl)c3Cl)c(C3CC3)nn12 [GSK2358994] | 0% | 0% | 0% | 1% | 0% | 0% | 0% | 0% | 4% | 4% | 17% | 13% | 22% | 0% | 6% | 17% | 3% | 34% | 0% | 0%
CCn1cnc2c(N)ncnc21 [GW345098] | 1% | 0% | 0% | 0% | 10% | 0% | 12% | 4% | 0% | 5% | 26% | 20% | 26% | 11% | 1% | 0% | 0% | 25% | 2% | 5%
CSc1ccc(-c2cc3ncnc(SCC(=O)O)c3s2)cc1 | 0% | 0% | 0% | 1% | 0% | 0% | 18% | 6% | 0% | 15% | 0% | 0% | 2% | 0% | 1% | 0% | 10% | 0% | 3% | 8%
Cc1ccc(C(=O)NCC(N)=O)cc1-n1c(C)cc(OCc2ccc(F)cc2F)c(Br)c1=O | 12% | 4% | 0% | 17% | 0% | 24% | 11% | 10% | 16% | 0% | 0% | 26% | 0% | 0% | 2% | 13% | 24% | 3% | 15% | 0%
Cc1cccc(-c2nc(Nc3ccc4ncsc4c3)c3ccccc3n2)n1 [GW867588] | 9% | 3% | 4% | 0% | 0% | 6% | 0% | 0% | 9% | 21% | 2% | 3% | 3% | 0% | 12% | 0% | 5% | 0% | 0% | 0%
